From PubChem BioAssay (NCI)
This is part of a sample that, as a whole, favours compounds with a hit. Of some 79,000 tested, about 15% had one in any assay. No stated cut-off is given here; in the data, active means growth inhibition above about 70%; inactive means the rest.

What was measured:
[1] = NCI Yeast Anticancer Drug Screen. Data for the rad50 strain (AID 155);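 further: 0% = growth of vehicle-only cultures of the same strain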; conditions: S. cerevisiae rad50 strain growth inhibition; at 50.0 µM; active compounds read high
In short: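 Inhibition values express reduced yeast growth in compound-treated cultures relative to vehicle-treated controls.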

[2] = NCI Yeast Anticancer Drug Screen. Data for the mec2-1 strain (AID 157); conditions: S. cerevisiae mec2-1 strain, at 50.0 µM, active compounds read high
In short: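 Using mec2-1 yeast: add compound, measure growth, express inhibition versus vehicle-treated cultures.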

[3] = NCI Yeast Anticancer Drug Screen. Data for the sgs1 mgt1 strain (AID 161);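 further: 0% = growth of cultures given vehicle only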; conditions: S. cerevisiae sgs1 mgt1 strain, at 50.0 µM, active compounds read high
In short: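 This yeast growth screen uses a strain with defined DNA-repair lesions; compound-treated growth is compared with vehicle-treated growth.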

[4] = NCI Yeast Anticancer Drug Screen. Data for the cln2 rad14 strain (AID 165);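 further: 0% = growth equal to vehicle treated cultures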; conditions: S. cerevisiae cln2 rad14 strain, at 50.0 µM, active compounds read high
In short: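 Yeast strain cln2 rad14, bearing defects in cell cycle control and DNA repair, serves as the test system; values reflect growth inhibition compared with vehicle.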

[5] = NCI Yeast Anticancer Drug Screen. Data for the bub3 strain (AID 167); conditions: S. cerevisiae bub3 mutant strain, at 50.0 µM, active compounds read high
In short: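 Steps: expose the mutant yeast strain to compound; grow alongside vehicle-treated cultures; measure growth; express inhibition against the vehicle cultures.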

[6] = NCI Yeast Anticancer Drug Screen. Data for the mlh1 rad18 strain (AID 175); conditions: S. cerevisiae mlh1 rad18 strain growth inhibition; at 50.0 µM; active compounds read high
In short: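 Steps: expose repair-defective yeast to compound; measure growth; express inhibition against vehicle-treated controls.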

Measured: growth inhibition

CC(C)(C)c1ccc(C(C)(C)OO)cc1
inactive: [1] 31.6% | [2] -0.7% | [3] 18.3% | [4] 12.3% | [5] 10.2% | [6] 6.2%

O=C(Nc1ccccc1Cl)Oc1c(Cl)cc(S(=O)(=O)F)cc1Cl
inactive: [1] 20.4% | [2] 33.6% | [3] 34.1% | [4] 32.6% | [5] -2.05% | [6] 44.2%

CC1C/C(=C\N=[N+]=[N-])C(=O)O1 (stereo not drawn)
inactive: [1] -11.4% | [2] 14.7% | [3] 6% | [4] -4.9% | [5] 12.4% | [6] -0.05%

COc1cc(C2c3cc4c(c(O)c3C[C@H]3COC(=O)[C@@H]23)OCO4)cc(OC)c1O (stereo partly drawn)
inactive: [1] -25.7% | [2] -23.1% | [3] -16.8% | [4] 5.8% | [5] 2.85% | [6] -13.6%

NC1=C(N2CC2)C(=O)C(N)=C(N2CC2)C1=O
inactive: [1] 9.1% | [2] -21.4% | [3] -8.4% | [4] 7.9% | [5] -25.6% | [6] -12.7%

O=[N+]([O-])c1cccc2c([N+](=O)[O-])cccc12
inactive: [1] 3.6% | [2] 5.2% | [3] -1.15% | [4] -4.85% | [5] -0.7% | [6] 0.05%

NCCN.NCCN.O=C([O-])CCl.O=C([O-])CCl.[Co+3].[O-][Cl+3]([O-])([O-])[O-]
inactive: [1] -23.8% | [2] 3.45% | [3] -43.2% | [4] 8.4% | [5] -18.5% | [6] -9%

CN1Cc2cc3cc4c(cc3nc2N(C)C1)OCCO4
inactive: [1] 1.5% | [2] 12.2% | [3] -1.5% | [4] 11.4% | [5] 8.9% | [6] 15.1%
